# An excerpt weighted towards active compounds, which were near 4% of everything screened.
# EWS-Fli block: EWS/Fli-driven NR0B1 reporter inhibitors, primary screen, A673 cells, NR0B1 luciferase, luminescence, MLPCN library; AID 651661, 2012; 0.67% of 350,000 active; viability-normalised; inhibition, % at 12.6 µM;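 active = mean inhibition of at least 50% after viability correction, with every replicate also passing that limit; inconclusive = mean reaches 50% but only one of two replicates passes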;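 note: firefly luciferase signal divided by Alamar Blue viability fluorescence both relative to DMSO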
# PAX8 inh HTS: inhibitors of PAX8-driven TPO luciferase reporter, primary screen, RMG-I cells, single concentration; SteadyGlo, 24 h; inhibition, % at 12.6 µM; 1.2% of 360,000 active;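 active = mean replicate inhibition at least 60% with every replicate also reaching 60%; inconclusive = only one of the two criteria is met; inactive = mean below 60% and not all replicates reaching 60%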;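 note: luciferase light reporting Pax8 driven TPO promoter activity; plate controls were median of neutral control wells for no effect and mitoxantrone controls for full effect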
# Wnt act: Wnt/beta-catenin pathway activators, primary screen, cell-based, plate reader, single point; 1.2% of 300,000 active; Wnt/beta-catenin reporter cell assay, activator; activation, % at 9.35 µM; in the data active = activation above about 30%, passing the limit was not always enough; inconclusive = no clear call, values can overlap the other calls;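 note: 0% = neutral control wells and 100% = positive control wells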
# TRPM1 prom inh: inhibitors of MITF-dependent TRPM1 promoter reporter, primary screen, cell-based, SK-MEL-5, single point, luciferase; 0.83% of 330,000 active; AID 488899, 2010; SK-MEL-5 TRPM1 promoter luciferase, 24 h; inhibition, % at 12.5 µM;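 active = mean inhibition across replicates of 60% or more, whatever share of single replicates reaches that level; inconclusive = some that reach 60%, reason not given; inactive = mean inhibition across replicates below 60%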
# MITF TRPM1 HTS: activators of MITF-driven TRPM1 promoter reporter, primary screen, cell-based, SK-MEL-5, luciferase, single point; SK-MEL-5 TRPM1-promoter luciferase, 24 h; % of positive control, neutral wells = 0; activation, % at 12.5 µM; 0.75% of 300,000 active;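 active = mean activation of at least 80% with every replicate also reaching 80%; inconclusive = mean reaches 80% but some replicate falls short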;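 note: 0% = neutral control wells and 100% = parthenolide positive control wells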
# esBAF inh: Bmi1 luciferase reporter increase in mESCs, primary screen, esBAF inhibitor project, mouse ES cells, Bmi1 luciferase knock-in, single point. 24 h; 100% = twice the neutral-well signal. reporter increase, % at 12.5 µM. 2% of 350,000 active. AID 602393, 2012; in the data active = activation above about 40%; inconclusive = no clear call, values can overlap the other calls;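 note: 0% = median of the plate's neutral control wells and 100% = double that signal; a rise in the Bmi1 reporter signal indicates esBAF inhibition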
# * = called active by the depositor; ? = inconclusive; / = no result given; ! = not active in a repeat.
SMILES,EWS-Fli block,PAX8 inh HTS,Wnt act,TRPM1 prom inh,MITF TRPM1 HTS,esBAF inh
COc1ccc(-c2nsc3c(N4CCCCC4C)ncnc23)cc1 (stereo not drawn),82.6*,?,-8.2,86.0*,-85.7,/
CCOC(=O)C1(Cc2ccccc2)CCCN(C(=O)COc2ccccc2OC)C1 (stereo not drawn),-126.4,-164.1,39.3*,/,/,/
O=C1C(=Cc2ccccn2)CCc2ccccc21,-43.6,1.6,?,/,/,63.7*
C[C@@H]1CN([C@H](C)CO)S(=O)(=O)c2ccc(Br)cc2O[C@H]1CN(C)Cc1ccncc1,4.5,/,/,/,/,6.8
Oc1ccccc1-c1cc(-c2cccc(F)c2)n[nH]1,/,/,/,-21.5,/,45.1*
CCCCC[n+]1ccn(C2=C([O-])c3ccccc3C(=O)/C2=N\S(=O)(=O)c2ccc(Br)cc2)c1,4.3,17.1,-3.9,85.0*,/,/
C=CCNc1nc(NCCOC)c2sc(-c3ccccc3)cc2n1,-4.9,-13.4,-0.5,/,/,8.9
CN1[C@@H]2c3ccc(C4=CCCCC4)c(=O)n3C[C@H]1[C@H](CO)[C@H]2C(=O)NCc1cc(F)cc(F)c1,1.5,3.2,/,/,/,-5.2
C[C@@H]1CN([C@@H](C)CO)C(=O)Cc2cc(NS(=O)(=O)c3cn(C)cn3)ccc2O[C@H]1CN(C)Cc1ccc(C(F)(F)F)cc1,1.0,6.2,/,/,/,0.7
Cn1c(=O)[nH]c(=O)c2c1nc(CN1CCN(c3cccc(Cl)c3)CC1)n2CCCc1ccccc1,2.2,16.5,-4.8,-15.1,22.0,-3.3
CC(C)(C)c1ccc(NC(=O)Nc2ccc(OCC(=O)N3CCOCC3)cc2)cc1,-92.3,-119.0,11.2,-84.1,90.0*,/
C[C@@H]1CN([C@H](C)CO)C(=O)c2cccc(NC(=O)Nc3ccccc3)c2O[C@H]1CN(C)C(=O)NC1CCCCC1,1.3,3.1,/,/,/,3.1
COc1ccc(-c2ccc3c(c2)[C@@H]2[C@@H](CCN2C(=O)c2cnccn2)[C@H](CO)N3)cc1,-11.1,-25.9,/,/,/,-1.8
COc1ccccc1-c1cn(CC[C@@H]2CC[C@H](NC(=O)c3ccccc3F)[C@@H](CO)O2)nn1,11.2,23.9,/,/,/,3.6
C[C@@H]1CCCCO[C@@H](CN(C)Cc2ccncc2)[C@H](C)CN([C@H](C)CO)C(=O)c2cc(NC(=O)c3ccccc3)ccc2O1,1.4,5.6,/,/,/,0.9
COc1cccc2cc(C(=O)N3CC(C)OC(C)C3)c(=O)oc12 (stereo not drawn),-26.2,22.3,1.6,-3.4,3.2,-9.1
COc1ccc(C(=O)O/N=C(\N)c2ccc(OC)c(OC)c2)c(OC)c1,/,/,/,-53.9,54.1,56.1*
CC(=O)Nc1ccc2c(c1)C(=O)N(C)[C@@H]1CC[C@@H](CC(=O)NCc3ccccc3)O[C@@H]1CO2,4.9,6.4,/,/,/,-2.6
COc1ccc(C(=O)N/N=C/c2ccc3cccc(OCc4ccccc4)c3n2)cc1,/,-4.7,18.6,-25.7,24.0,64.5*
C[C@@H]1CN([C@H](C)CO)S(=O)(=O)c2ccc(-c3ccccc3)cc2O[C@@H]1CN(C)Cc1ccncc1,8.9,/,/,/,/,-0.7
C[C@H](CO)N1C[C@H](C)[C@H](CN(C)C(=O)Nc2ccccc2)Oc2c(NS(C)(=O)=O)cccc2C1=O,1.0,-19.8,/,/,/,2.6
NC1(C(=O)O)CSSC1,14.2,/,-1.3,64.6*,-65.4,/
CCCCn1c(CN2CCN(c3cccc(Cl)c3)CC2)nc2c1c(=O)[nH]c(=O)n2C,58.3*,/,-9.3,26.9,-26.4,-11.7
C[C@@H]1CN([C@H](C)CO)S(=O)(=O)c2ccc(C#CC3(O)CCCC3)cc2O[C@H]1CN(C)C(=O)Nc1ccccc1,0.4,/,/,/,/,-19.8
O=C(CC(=O)c1ccccc1)Nc1cccnc1,-16.5,-17.3,19.8,-21.7,21.1,/
SMILES,EWS-Fli block,PAX8 inh HTS,Wnt act,TRPM1 prom inh,MITF TRPM1 HTS,esBAF inh
CO[C@@H]1CN(C)C(=O)c2cc(NC(=O)c3nc4ccccc4s3)ccc2OC[C@@H](C)N(Cc2cncnc2)C[C@H]1C,-11.5,/,/,/,/,-4.3
CCc1ccc(CNC(=O)C2CCN(S(=O)(=O)N3CCCCC3)CC2)cc1,-7.9,80.6*,0.9,/,/,-12.1
C=CCSc1nncn1/N=C/c1ccc(OC)cc1,/,-123.2,26.9,-87.7,92.0*,/
O=c1oc2ccccc2cc1-c1cn2ccccc2n1,85.3*,71.5*,-4.8,81.3*,-81.8,/
C#CCOCCOCCOCCNc1nc(N2CCN(C(=O)CCCCCCCCCCNC(=O)[C@H](CCCCN)n3cc(C)nn3)CC2)nc(N2CCN(C(=O)CCCCCCCCCCNC(=O)[C@@H]([C@H](C)CC)n3cc(CCCCCN)nn3)CC2)n1,/,/,/,105.0*,-104.1,-78.8
C[C@@H]1CCCCO[C@@H](CN(C)C(=O)Nc2ccc(C(F)(F)F)cc2)[C@@H](C)CN([C@H](C)CO)C(=O)c2cc(NS(=O)(=O)c3ccc(Cl)cc3)ccc2O1,-3.0,82.1*!,-3.4,/,/,-9.2
O=C(Nc1ccc(Cl)cc1)NC1CCCCC1,/,-178.1,66.1*,-76.2,?,/
CC(C)NC(=O)N(C)C[C@@H]1Oc2ccc(NC(=O)Cc3cn(C)c4ccccc34)cc2CC(=O)N([C@@H](C)CO)C[C@H]1C,/,8.4,/,/,/,4.4
O=C(Nc1nccs1)c1ccc(COc2ccccc2Br)o1,/,/,/,-56.1,61.4,49.8*
C[C@H](CO)N1C[C@H](C)[C@H](CN(C)Cc2ccccc2)OCCCC[C@H](C)Oc2ccc(NC(=O)NC3CCCCC3)cc2C1=O,12.7,-24.5,/,/,/,-0.7
CC(C)C(=O)Nc1ccc2c(c1)C(=O)N(C)[C@@H]1CC[C@@H](CC(=O)Nc3ccccc3)O[C@@H]1CO2,/,-8.9,/,/,/,/
C[C@@H]1CCCCO[C@@H](CN(C)Cc2ccc(Cl)c(Cl)c2)[C@H](C)CN([C@@H](C)CO)C(=O)c2cc(NC(=O)CCC(F)(F)F)ccc2O1,2.7,88.3*,/,/,/,-0.8
CO[C@@H]1CN(C)C(=O)c2cc(NS(=O)(=O)c3ccccc3F)ccc2OC[C@H](C)NC[C@@H]1C,2.0,/,/,/,/,-4.0
CCOCCc1nnc(NC(=O)C(C)Oc2ccccc2)s1 (stereo not drawn),4.0,1.0,-1.1,4.5,-3.7,-1.2
COc1ccccc1NC(=O)N1CCCCN2[C@H](CO)[C@H](c3ccc(-c4ccc(C)cc4)cc3)[C@H]2C1,39.6,80.4*,/,/,/,-4.6
Cc1noc(C)c1NC(=O)N(C)C[C@@H]1Oc2ncc(C3=CCCCC3)cc2C(=O)N([C@@H](C)CO)C[C@@H]1C,-4.6,-13.4,/,/,/,-3.3
COc1c(O)cc2oc(-c3ccc(O)cc3)cc(=O)c2c1O,-6.7,-144.9,39.5*,-33.6,41.0,-0.4
CC1CCC(C(C)C)C(OC(=O)CSc2nc(N)cc(=O)[nH]2)C1 (stereo not drawn),2.1,/,-1.1,10.1,-9.7,6.4
COc1ccc(NC(=O)CN(C)C(=O)C2(c3ccccc3)CCCC2)cc1,-13.6,38.9,-1.7,40.1,-39.9,55.2*
O=C(O)C1C2CCCCC2=C2CCCCC2C1C(=O)O (stereo not drawn),/,14.3,90.4*,-6.7,7.7,-2.5
CN(C)C(=O)c1ccc(COc2ccccc2Br)o1,/,/,/,-58.4,65.3,62.1*
O=C1C2C3C=CC(CC3)C2C(=O)N1c1ccccc1 (stereo not drawn),10.0,14.6,0.7,11.4,-12.8,3.0
CCN1C=CC(=C2C(=O)c3ccccc3C2=O)C=C1,/,/,/,99.6*,-97.9,-82.6
CC(C)(C)c1ccc(CCC2OCC(C[N+]3(C)CCOCC3)O2)cc1 (stereo not drawn),5.0,?,31.5*,3.8,/,/
